Measurements published in PubChem BioAssay.

tested on: Plasmodium falciparum Sir2 (PF13_0152, Sir2A); test: pfSir2 binders on small-molecule microarrays, primary screen, biochemical, small-molecule microarray, 635 nm fluorescence (AID 1098); details: small-molecule microarray binding, fluorescence 635 nm; higher = more signal;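 note: score merges spot fluorescence intensity with its signal-to-noise ratio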

Q: For `CCOC(=O)C1=C[C@@H](C(C)(C)C)N(S(=O)(=O)c2ccc(C)cc2)[C@H]1c1ccc(C)cc1`, which composite z-score is on record?
A: 0.772

Q: Which composite z-score does the source give for `CCOC(=O)C[C@H]1[C@H](OC(=O)c2ccccc2-c2ccccc2)[C@@H](NC(=O)c2ccccc2)c2cc(OCCCO)ccc2N1C(=O)c1ccccc1` here?
A: -0.242

Q: Which composite z-score does the source give for `O=C1C2C=CC(C(O)C=Cc3ccc([N+](=O)[O-])cc3)N(Nc3ccccc3)C2C(=O)N1c1ccccc1` (configuration not stated) here?
A: 1.37

tested on: not listed separately; test: small-molecule microarray binders of probe aDKK1, primary screen, biochemical, biotinylated probe, 635/667 nm fluorescence (AID 1099); details: higher = more signal;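 note: score merges 667nm spot fluorescence with signal to noise across triplicate slides; reference of the scale not given here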

Q: Which composite z-score does the source give for `CC(C)(C)OC(=O)CC[C@]1(C(=O)N2CCCCC2)COC(c2ccc(OCCCO)cc2)=N1` here?
A: 0.14

Q: Which composite z-score does the source give for `NC(=O)[C@H]1[C@@H]2C(=O)O[C@@H](c3ccccc3)[C@@H](c3ccccc3)N2[C@@H](c2ccc(O)cc2)[C@]12C(=O)Nc1ccc(C#CC3=CCCCC3)cc12` here?
A: -0.157

Q: For `CN1C(=O)[C@@]2(Cc3ccccc3)N=C(c3ccc(OCCCO)cc3)O[C@H]2c2ccccc21`, which composite z-score is on record?
A: 0.428

Q: For `Cc1nc2cc(Br)ccc2c(=O)n1Cc1cccc(O)c1`, which composite z-score is on record?
A: -0.136

Q: For `Cc1ccc(N2C(=O)c3ccccc3[C@](C)(C(=O)NCc3ccccc3)[C@@H]2c2ccc(CO)cc2)nc1`, which composite z-score is on record?
A: 0.499

Q: With `CCCNC(=O)[C@@]1(Sc2ccc(C)cc2)CC(=O)N(C2CCCCC2)[C@@H]1c1ccc(CO)cc1I` as the compound, how does the composite z-score read?
A: 0.548

Q: For `COC(=O)[C@@]1(Cc2ccc(F)cc2)[C@H]2c3cc(C(=O)N(C)C)n(Cc4c(CO)[nH]cc(C)c4=O)c3C[C@H]2CN1C(=O)c1ccccc1`, which composite z-score is on record?
A: 0.617

Q: For `O=C1C2C=CC(C(O)c3ccco3)N(Nc3ccccc3)C2C(=O)N1c1ccccc1` (configuration not stated), which composite z-score is on record?
A: 0.144

Q: With `C=C(COC)C(=O)CC[C@H](OC(C)=O)c1ccc(OCCO)cc1` as the compound, how does the composite z-score read?
A: -0.0747

Q: Which composite z-score does the source give for `COCCOC(=O)N1C(=O)[C@@]2(c3cc(C#CC4=CCCCC4)ccc31)[C@H](c1ccc(O)cc1)N1[C@H](c3ccccc3)[C@H](c3ccccc3)OC(=O)[C@H]1[C@@H]2C(=O)NC[C@H](O)c1ccccc1` here?
A: 0.0353

Q: For `[N-]=[N+]=NC[C@H](Cc1ccccc1)NC(=O)c1ccccc1`, which composite z-score is on record?
A: -0.124

Q: Which composite z-score does the source give for `COC(=O)[C@@]1(Cc2ccc(OC)cc2)[C@H]2c3cc(C(=O)N4CCCC4)n(Cc4ccc(OC(F)(F)F)cc4)c3C[C@H]2CN1C(=O)c1ccccc1` here?
A: 1.15

Q: For `CCC(CC)C(O)C1C=CC2C(=O)N(c3ccccc3)C(=O)C2N1Nc1ccc([N+](=O)[O-])cc1` (configuration not stated), which composite z-score is on record?
A: 1.02

Q: For `COC(=O)C1N=C(c2ccc(OCCCO)cc2)N(c2ccccc2)O1` (configuration not stated), which composite z-score is on record?
A: 0.947

Q: With `Cc1ccccc1C(O)C1C=CC2C(=O)N(c3ccccc3)C(=O)C2N1Nc1ccc([N+](=O)[O-])cc1` (configuration not stated) as the compound, how does the composite z-score read?
A: 0.25

Q: For `COCC1=C2[C@@H](CCc3ccccc3)OB(O)C[C@@H]2[C@@H]2C(=O)N(C)C(=O)[C@@H]2C1`, which composite z-score is on record?
A: -0.333

Q: For `O=C1O[C@H](c2ccccc2)[C@H](c2ccccc2)N2[C@H]1[C@@H](C(=O)N1CCCCCCC1)[C@]1(C(=O)Nc3ccc(C#CC4(O)CCCCCC4)cc31)[C@H]2c1ccccc1OCCO`, which composite z-score is on record?
A: 3.17

Q: Which composite z-score does the source give for `CCOC(=O)C1=CC[C@@H](c2ccccc2)N(S(=O)(=O)c2ccc(C)cc2)[C@H]1c1cccc(OC)c1` here?
A: 0.708

Q: With `COc1cc(C(O)C2C=CC3C(=O)N(Cc4ccccc4)C(=O)C3N2n2cnnc2)cc(OC)c1OC` (configuration not stated) as the compound, how does the composite z-score read?
A: 0.71

Q: With `COc1ccc([Si](C)(C)[C@@H]2[C@@H](CCn3cc([C@H](O)c4ccccc4)nn3)O[C@]3(C(=O)N(c4ccccc4)c4ccccc43)[C@H]2C)cc1` as the compound, how does the composite z-score read?
A: -0.016

Q: With `COc1cc(NN2C(C(O)c3ccccc3)C=CC3C(=O)N(C)C(=O)C32)cc(OC)c1OC` (configuration not stated) as the compound, how does the composite z-score read?
A: 0.195

Q: Which composite z-score does the source give for `NC(=O)N1C(=O)C2C(C1=O)C1C=C(CCCO)C2C(C2CC2)N1Cc1cccc(OC(F)(F)F)c1` (configuration not stated) here?
A: -0.306

Q: For `O=c1cccc(-c2ccc(F)cc2)o1`, which composite z-score is on record?
A: 0.328

Q: Which composite z-score does the source give for `CN(C)CCCCCCNC(=O)[C@@H]1C[C@@H]2C(=O)N[C@@H](CCCCN)C(=O)N2[C@@H]1c1ccc(O)cc1` here?
A: 3

Q: For `COCCOC(=O)N1C(=O)[C@@]2(c3cc(C#Cc4ccc(OC)cc4)ccc31)[C@H](C(=O)NC[C@H](O)c1ccccc1)[C@H]1C(=O)O[C@H](c3ccccc3)[C@H](c3ccccc3)N1[C@@H]2c1ccc(OCCO)cc1`, which composite z-score is on record?
A: -0.0284

Q: For `CC(C)C(=C=CC[C@@H](O)c1cccc(OCCO)c1)C[C@@H](O)c1ccccn1`, which composite z-score is on record?
A: -0.261

Q: For `C=C(CCCC)C(=O)CC[C@H](OC(C)=O)c1ccc(OCCO)cc1`, which composite z-score is on record?
A: -0.262

Q: For `C=C(CCCC)/C(=C/C[C@H](OC(C)=O)c1ccc(OCCO)cc1)c1cc(C(=O)OC)ccc1OC`, which composite z-score is on record?
A: -0.131

Q: For `COc1cc2c(cc1O)C(c1ccc(CN3CCCC3)cc1)N(C)CC2` (configuration not stated), which composite z-score is on record?
A: -0.0829
